Laboratory results reported in PubChem BioAssay (NCI).
The panel holds about 83,000 compounds, 20% with a hit somewhere; the sample as a whole holds those more often.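 Values shown are percent growth following 48 h exposure of cells in 96-well plates to a single concentration of compound; below 10 was considered active.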 The source made the active and inactive calls.

Columns and labels:
Experiment in all cases: NCI-60 one-dose screen, 48 h (100 = growth as untreated, 0 = no growth, -100 = all killed)
Conditions in all cases: 10 µM unless noted
HCT-15 colon = test system: HCT-15 colon
HT29 colon = test system: HT29 colon
SNB-19 CNS = test system: SNB-19 CNS
U251 CNS = test system: U251 CNS
SK-MEL-5 melanoma = test system: SK-MEL-5 melanoma
UACC-62 melanoma = test system: UACC-62 melanoma
LOX IMVI melanoma = test system: LOX IMVI melanoma
SK-MEL-28 melanoma = test system: SK-MEL-28 melanoma
PC-3 prostate = test system: PC-3 prostate
SNB-75 CNS = test system: SNB-75 CNS

Measured: growth

CC(=O)Oc1ccc(Cl)cc1CN(C(C)=O)C1CCCCC1
inactive: HCT-15 colon 101% | HT29 colon 107% | SNB-19 CNS 95.7% | U251 CNS 95.9% | SK-MEL-5 melanoma 101% | UACC-62 melanoma 86.8% | LOX IMVI melanoma 114% | SK-MEL-28 melanoma 106%

CCOc1ccc(-n2nc(C(=O)Nc3ccccc3)nc2-c2cc(OC)c(OC)c(OC)c2)cc1
inactive: HCT-15 colon 35.4% | HT29 colon 13% | SNB-19 CNS 55.8% | PC-3 prostate 44.9% | LOX IMVI melanoma 55.8%

COc1ccc(NC2=C(Sc3nc(C)cc(C)n3)C(=O)N(Cc3ccccc3)C2=O)cc1Cl
inactive: HCT-15 colon 73.8% [30 µM] | HT29 colon 60.1% [30 µM] | SNB-19 CNS 95.4% [30 µM] | U251 CNS 86.9% [30 µM] | SK-MEL-5 melanoma 57.9% [30 µM] | UACC-62 melanoma 71.5% [30 µM] | LOX IMVI melanoma 93.2% [30 µM] | SK-MEL-28 melanoma 103% [30 µM]

Nc1ccc(S(=O)(=O)O)c2ccc(N=Nc3ccc(N=Nc4ccc(S(=O)(=O)O)cc4)c4ccccc34)c(O)c12
inactive: HCT-15 colon 115% | HT29 colon 103% | U251 CNS 111% | PC-3 prostate 91.6% | UACC-62 melanoma 91.3% | LOX IMVI melanoma 98.1% | SK-MEL-28 melanoma 109%

CC(=O)c1cc(C(=O)c2ccc3c(c2)Sc2ccccc2N3)n2ccccc12
active: HT29 colon -13.1% | U251 CNS 9.6%
inactive: HCT-15 colon 17.9% | SNB-19 CNS 30.9% | LOX IMVI melanoma 20.8%

CCc1nnc(CNc2ccc(Cl)cc2)o1
inactive: HCT-15 colon 100% | HT29 colon 95.1% | SNB-19 CNS 106% | PC-3 prostate 95.1% | UACC-62 melanoma 93.7% | LOX IMVI melanoma 91.2% | SK-MEL-28 melanoma 100%

COc1ccc(C(=O)c2sc3nc4c(c(-c5cccnc5)c3c2N)CCCC4)cc1OC
inactive: HCT-15 colon 72.8% | HT29 colon 74.3% | SNB-19 CNS 71% | U251 CNS 70.2% | SK-MEL-5 melanoma 59.6% | UACC-62 melanoma 87.6% | LOX IMVI melanoma 70.2% | SK-MEL-28 melanoma 77.9%

O=C(N=Nc1c(O)[nH]c2ccccc12)c1cc(-c2ccccc2)on1
inactive: HCT-15 colon 102% | HT29 colon 104% | SNB-19 CNS 100% | PC-3 prostate 101% | SK-MEL-5 melanoma 100% | UACC-62 melanoma 99.6% | LOX IMVI melanoma 95.9% | SK-MEL-28 melanoma 108%

COc1ccccc1NS(=O)(=O)c1ccc2oc(SC(C)C)nc2c1
inactive: HCT-15 colon 125% | HT29 colon 96.3% | SNB-19 CNS 93.7% | U251 CNS 138% | SK-MEL-5 melanoma 49.9% | UACC-62 melanoma 59.9% | LOX IMVI melanoma 146% | SK-MEL-28 melanoma 115%

CC/C=C\C[C@H](O)C/C=C1/C(=O)C=C[C@@]1(C)C/C=C\CCCC(=O)OC
inactive: HCT-15 colon 101% | HT29 colon 110% | SNB-19 CNS 101% | U251 CNS 94.2% | PC-3 prostate 96.1% | LOX IMVI melanoma 94.3%

COc1ccc(S(=O)(=O)N2CCCCC2)cc1NC(=O)c1[nH]c(C)c2c1CCCCC2=O
active: HCT-15 colon 5.16% | SK-MEL-5 melanoma -24.4% | LOX IMVI melanoma -56.6%
inactive: HT29 colon 11% | SNB-19 CNS 36.1% | U251 CNS 23.4% | UACC-62 melanoma 14.5% | SK-MEL-28 melanoma 48.1%

O=S(=O)(Nc1ccc(I)cc1F)c1ccc(-c2cnc(C3CC3)o2)cc1
inactive: HCT-15 colon 25.5% | HT29 colon 15.9% | SNB-19 CNS 62.8% | PC-3 prostate 68% | SK-MEL-5 melanoma 62.8% | UACC-62 melanoma 32.8% | LOX IMVI melanoma 52.5% | SK-MEL-28 melanoma 61.7%

O=S(=O)(Nc1ccc(NS(=O)(=O)c2ccccc2)c(Cl)c1)c1ccccc1
inactive: HCT-15 colon 110% | HT29 colon 107% | SNB-19 CNS 112% | U251 CNS 105% | PC-3 prostate 88.7% | UACC-62 melanoma 88.8% | LOX IMVI melanoma 106% | SK-MEL-28 melanoma 107%

Cc1nc2c3c(-c4ccccc4)c(-c4ccccc4)oc3ncn2n1
inactive: HCT-15 colon 101% | HT29 colon 95.8% | SNB-19 CNS 96.6% | PC-3 prostate 91.3% | SK-MEL-5 melanoma 96.3% | UACC-62 melanoma 92.3% | LOX IMVI melanoma 90.7% | SK-MEL-28 melanoma 118%

COC(=O)c1cccc(NC(=O)c2ccc(-c3cccc(N)c3)o2)c1
inactive: HCT-15 colon 96.6% | HT29 colon 107% | SNB-19 CNS 95.5% | U251 CNS 104% | SK-MEL-5 melanoma 81.8% | UACC-62 melanoma 91.4% | LOX IMVI melanoma 99.6% | SK-MEL-28 melanoma 102%

COc1ccc(-n2nc(C)c3c(Nc4ccc(NC(=O)Nc5ccc(Cl)c(C(F)(F)F)c5)cc4)ncnc32)cc1
inactive: SNB-19 CNS 13.5%
active: HCT-15 colon -9.82% | HT29 colon 1.57% | U251 CNS -29.2% | UACC-62 melanoma 4.84% | LOX IMVI melanoma -81.4% | SK-MEL-28 melanoma 4.78%

C=C(C)[C@@H]1CC[C@]2(C(N)=O)CC[C@]3(C)[C@H](CC[C@@H]4[C@@]5(C)C/C(=C/c6ccco6)C(=O)C(C)(C)[C@@H]5CC[C@]43C)[C@@H]12
inactive: HCT-15 colon 86.9% | HT29 colon 98.5% | SNB-19 CNS 94.5% | PC-3 prostate 75.7% | SK-MEL-5 melanoma 96.5% | UACC-62 melanoma 80.2% | LOX IMVI melanoma 88.4% | SK-MEL-28 melanoma 99.6%

CCOc1cc2ncc(C#N)c(Nc3ccc(OCc4cccc(F)c4)c(Cl)c3)c2cc1NC(=O)CCCCC1CCSS1 (centres undefined)
inactive: HCT-15 colon 97% | HT29 colon 86.8% | SNB-19 CNS 105% | U251 CNS 82.5% | PC-3 prostate 83.9% | UACC-62 melanoma 89% | LOX IMVI melanoma 79.5% | SK-MEL-28 melanoma 101%

O=C1/C(=C/c2ccc(Cl)cc2)SC(=S)N1CCc1ccc(O)cc1
inactive: HCT-15 colon 99.7% | HT29 colon 117% | SNB-19 CNS 98.9% | U251 CNS 101% | UACC-62 melanoma 78.5% | LOX IMVI melanoma 65.1% | SK-MEL-28 melanoma 101%

C=C1c2nc3ccccc3n2C=C(c2ccc(OC)cc2)N1Cc1ccccc1
inactive: HCT-15 colon 73.8% | HT29 colon 73.2% | SNB-19 CNS 79.3% | U251 CNS 80.5% | SK-MEL-5 melanoma 87.1% | UACC-62 melanoma 88.6% | LOX IMVI melanoma 91.1% | SK-MEL-28 melanoma 119%

COc1cccc(/C=N/NC(=O)c2ccccc2Nc2ccnc(C(F)(F)F)c2)c1O
active: SK-MEL-5 melanoma -33.1% | UACC-62 melanoma -24.2% | LOX IMVI melanoma 4.88%
inactive: HCT-15 colon 28.4% | HT29 colon 51.3% | SNB-19 CNS 21.1% | U251 CNS 17.1% | SK-MEL-28 melanoma 23%

CCOC(=O)c1csc(NC(=O)COc2cccc(/C=C3\CSc4ccccc4C3=O)c2)n1
active: HT29 colon -34.2% | SNB-75 CNS -33.7% | U251 CNS -54.2% | LOX IMVI melanoma -93.9%
inactive: SNB-19 CNS 81.3% | SK-MEL-5 melanoma 54.5% | UACC-62 melanoma 64.4% | SK-MEL-28 melanoma 89.3%

O=C(Oc1cccnc1)c1ccsc1Nc1ccnc(C(F)(F)F)c1
active: HT29 colon 4.26%
inactive: SNB-75 CNS 80.5% | SNB-19 CNS 97.7% | U251 CNS 92.5% | PC-3 prostate 83.8% | UACC-62 melanoma 91.5% | LOX IMVI melanoma 21.9% | SK-MEL-28 melanoma 89.3%

CNC(=O)c1cc(Oc2ccc(NC(=O)Nc3ccc(Cl)c(SC)c3)c(F)c2)ccn1
inactive: HT29 colon 30% | SNB-75 CNS 71% | SNB-19 CNS 75% | U251 CNS 56% | PC-3 prostate 34.2% | UACC-62 melanoma 28% | LOX IMVI melanoma 37.7% | SK-MEL-28 melanoma 56.7%

Cc1ccc(C2=NN3C(C2)c2cc(Br)ccc2OC32CCN(Cc3ccccc3)CC2)o1 (centres undefined)
inactive: HT29 colon 107% | SNB-75 CNS 79% | SNB-19 CNS 94.9% | U251 CNS 96.3% | SK-MEL-5 melanoma 92.1% | UACC-62 melanoma 82.3% | LOX IMVI melanoma 94.4% | SK-MEL-28 melanoma 102%

COc1ccc(CN2c3ccccc3Oc3ccccc32)cc1F
inactive: HT29 colon 11.2% | SNB-75 CNS 47.9% | SNB-19 CNS 67.8% | PC-3 prostate 64.8% | LOX IMVI melanoma 59%

CC(C)n1c(/C=C/[C@@H](O)C[C@@H](O)CC(=O)O)c(-c2ccc(F)cc2)c2ccccc21
inactive: HT29 colon 75.9% | SNB-75 CNS 29.9% | SNB-19 CNS 55.7% | U251 CNS 15.9% | PC-3 prostate 26.5% | UACC-62 melanoma 16.3% | SK-MEL-28 melanoma 72.9%
active: LOX IMVI melanoma 5.69%

CN(C)CCCNc1c2ccccc2nc2ccccc12
inactive: HT29 colon 82.8% | SNB-75 CNS 66.9% | SNB-19 CNS 90.5% | SK-MEL-5 melanoma 93.2% | UACC-62 melanoma 105% | LOX IMVI melanoma 96.3% | SK-MEL-28 melanoma 103%

Cc1ccc(C(SCC(N)C(=O)O)(c2ccccc2)c2ccc(C)cc2)cc1 (centres undefined)
inactive: SNB-75 CNS 16.8% | SNB-19 CNS 36.5% | SK-MEL-5 melanoma 16.7% | UACC-62 melanoma 13.6% | LOX IMVI melanoma 41.7% | SK-MEL-28 melanoma 30%
active: HT29 colon 1.66% | U251 CNS 7.96%

Cc1cc(C)nc(SC2=C(Nc3ccc(C)c(Cl)c3)C(=O)N(Cc3ccccc3)C2=O)n1
inactive: HT29 colon 46% [30 µM] | SNB-75 CNS 58.9% [30 µM] | SNB-19 CNS 78.2% [30 µM] | U251 CNS 68.8% [30 µM] | SK-MEL-5 melanoma 62.2% [30 µM] | UACC-62 melanoma 49.7% [30 µM] | LOX IMVI melanoma 75.9% [30 µM] | SK-MEL-28 melanoma 94.2% [30 µM]
